# Nrf2 activator = qHTS of Nrf2 Activators. Potency, µM (titrated, usually from 46.1 µM), hits mostly activators. 0.31% of 410,000 active. AID 624171, 2012. AREc32 ARE-luciferase reporter (MCF7-derived line), luminescence, 24 h; note: nearly all actives have a fitted effect of over 65% in size
#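 Luciferase luminescence (Steady-Glo, 30 min at room temperature) served as the read-out of ARE activation in AREc32 cells treated with compounds for 24 hr at 37 deg C.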
# Nrf2 inh = Nrf2 qHTS screen for inhibitors; A549 ARE-Fluc reporter, luciferase luminescence, 18-24 h; Potency, µM (highest dose often 46 µM), hits mostly inhibitors; 2.1% of 360,000 active; note: nearly all actives have a fitted effect of over 60% in size
#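 A549 ARE_Fluc cells (5000/well, 5% FBS OPTI-MEM) pre-incubated 2 h, then treated with compounds 18-24 h at 37C/5% CO2 in concentration-response. CellTiter-Fluor viability read first; BugLite luciferase luminescence after 15 min at room temperature gives Nrf2 activity.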
# IL2 activator = qHTS of IL-2 Activators. IL-2 activation reporter assay, cell-based qHTS; stimulated with anti-CD3/CD4/CD28 beads; in transgenic mouse T cells. activation, % (series mostly up to about 46 µM). 0.065% of 360,000 active. AID 652025, 2013; in the data active = activation above about 50%; inconclusive = mostly about 30% to 49%
#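 EGFP and DsRed fluorescence is measured by plate cytometry in unstimulated transgenic mouse T cells exposed to compound for 60 minutes, then stimulated 18 hours at 37 degrees C with anti-CD3/anti-CD4 beads plus anti-CD28.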
# p53 reactivator = qHTS assay for re-activators of p53 using a Luc reporter. Potency, µM (top dose mostly 92.2 µM), most hits filed as activators. 0.063% of 320,000 active. AID 504706, 2011. H1299 p53-A138V BP100-luciferase reporter, luminescence, 24 h; note: nearly all actives have a fitted effect of over 45% in size
#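 H1299 (p53-null), stable ts p53-A138V + BP100-Luc; 1000 cells/well, Opti-MEM/10% FBS; cpd 4 pt, 1:5; 24 h, 37 deg C, 5% CO2; detection reagent 10 min RT; luminescence.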
# BRCA1 expr up = qHTS Assay to Identify Small Molecule Activators of BRCA1 Expression; MCF7-BRCA1-FFLuc reporter, luminescence, 48 h; response scale: scaled: vehicle 0%, 10 µM genistein 100%; Potency, µM (titrated, usually from 46.1 µM), usual class: activators; 1.1% of 380,000 active; AID 624202, 2012; note: nearly all actives have a fitted effect of over 80% in size
#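 Luminescence from a BRCA1-driven firefly luciferase in MCF7 cells was the read-out, taken 15 min after substrate addition following 48 h compound exposure at 37 °C. Data were normalized to a 10 microM genistein control and DMSO vehicle.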
# A549 viability = Nrf2 qHTS screen for inhibitors: counterscreen for cytotoxicity | A549 ARE-Fluc cells, CellTiter-Fluor viability, 18-24 h | Potency, µM (highest dose often 46 µM), usual class: inhibitors | 0.16% of 390,000 active | AID 504648, 2011
#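 A549 ARE_Fluc cells in 5% FBS OPTI-MEM were exposed to compounds in concentration-response for 18-24 h at 37 deg C. Viability was read by CellTiter-Fluor fluorescence (Ex 405/Em 525) after 30 min, before the luciferase read.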
# Hits are given with their value; . = inactive; ? = inconclusive; / = not tested or not shown; ! = not active in a repeat; [ ] = remark or other dose. An excerpt weighted towards active compounds, which were near 3.2% of everything screened. Unless noted, calls come from the whole dose curve; as a rule, active = well fitted curve in the direction sought with a large enough effect; inconclusive = small, poorly fitted or top-dose-only effect, or another doubt; inactive = no such curve, though single readings can be large; an effect the other way counts as inactive or inconclusive.
SMILES,Nrf2 activator,Nrf2 inh,IL2 activator,p53 reactivator,BRCA1 expr up,A549 viability
Cc1ccc(C(=O)NC(=S)NCC2CCCO2)cc1 (centres undefined),.,?,.,.,10µM,.
O=C(NCCC(=O)N1CCc2ccccc21)c1ccco1,.,?,.,?,8.91µM,.
COC(=O)c1nnn(CC(=O)Nc2ccc(Br)c(C)c2)c1N,.,.[9.27 µM],/,/,/,.
Cc1ccc(N2CCN(/N=C/c3cccnc3)CC2)cc1,.,?,.,.,.,.
COc1ccc(NC(=O)CSc2nc(SC)ns2)cc1,.,?,.,?,4.47µM,.
CC(=O)c1ccc(N2CCN(c3nc4ccccc4c4nc(-c5cccc(C)c5)nn34)CC2)cc1,.,.,/,/,/,.
CCn1nccc1C(=O)Nc1ccc(Cl)cc1Cl,.,.,.,.,10µM,.
N=C1C=CC(=C(c2ccc(N)cc2)c2ccc(N)cc2)C=C1,.,7.3µM,.,/,.,9.2µM
CCOC(=O)c1c(C)[nH]c(C=Nc2ccc(OC)cc2)c1O,.,/,.,?,6.31µM,?
COc1ccccc1Nc1nn2c(=O)c3ccc(C(=O)NCCc4ccccc4)cc3nc2s1,.,18.4µM,/,/,/,8.2µM
Cc1ccc(C(=O)C(OC(=O)CNC(=O)COc2ccccc2C)c2ccccc2)cc1 (centres undefined),/,.,/,/,.,.
CCOCc1nnc(NC(=O)c2cc(Cl)ccc2OC)s1,?,.,.,.,.,.
CCC1=NN(C(=O)C(=O)Nc2ccccc2OC)C(O)(C(F)(F)F)C1 (centres undefined),.,.,.,.,.,.
O=C1c2ccccc2C(=O)c2c1ccc(O)c2O,.,.,.,/,.,.
COc1cccc(NS(=O)(=O)c2ccc3[nH]cc(C(=O)NC4CCCCC4)c(=O)c3c2)c1,.,?,/,/,.,.
Nc1nn(-c2cccc(F)n2)cc1-c1ccc(Cl)cc1,.,?,.,?,?,.
COc1cccc(C2=Nn3c(nnc3-c3cccc(OC)c3OC)SC2)c1,/,.,/,/,/,.
Cc1cccc(Nc2ccc([N+](=O)[O-])cn2)c1,.,.,.,?,11µM,.
c1cc(-c2cc3cc4c(cc3cn2)OCO4)cs1,?,?,.,?,.,.
COc1cccc(-c2nc(CS(=O)(=O)CC(=O)NCc3cccc(Cl)c3)c(C)o2)c1,.,.,/,/,/,.
COc1cc(CC(=O)Nc2nc(-c3ccccc3)c(C(C)=O)s2)cc(OC)c1OC,.,20.6µM,.,.,.,.
Cc1cccc(NC(=S)/N=C(\N)Nc2nc(C)c3ccc(C)cc3n2)c1,.,14.6µM,.,.,.,?
CCC1CCC2(C1)N=C(Nc1nc3ccccc3o1)NC1=C2C(=O)CCC1 (centres undefined),/,?,/,/,/,.
C=Cc1ccc(CN2C(=O)c3ccccc3Sc3ccc(C(=O)OCc4ccco4)cc32)cc1,.,/,/,/,.,.
COC(=O)c1c(C)oc2ccc(N(C(=O)c3ccncc3)S(=O)(=O)c3ccc(C)cc3)cc12,.,10µM,.,.,.,?
SMILES,Nrf2 activator,Nrf2 inh,IL2 activator,p53 reactivator,BRCA1 expr up,A549 viability
COc1ccccc1C1c2c(ncn(-c3ccccc3)c2=N)Oc2ccc3ccccc3c21 (centres undefined),/,23µM,/,/,/,21µM
N#Cc1ccc(-c2cccnc2)nc1SCc1ccc(Cl)c(Cl)c1,.,23µM,.,.,.,.
COCCCNC(=S)N1CCN(c2nc(-c3ccc(F)cc3)cs2)CC1,.,15µM,.,/,.,.
CC(C)Oc1ccc(CN=C(N)N=C(N)N)cc1Cl,.,15µM,.,.,.,.
S=C(N/N=C/c1ccc2ncccc2c1)Nc1ccccc1,.,13µM,.,.,.,.
Cc1ccc(NC(=O)Cn2c(=O)n(-c3ccccc3)c(=O)c3ccc(C(=O)NCc4ccc5c(c4)OCO5)cc32)c(C)c1,.,7.31µM,/,/,.,.
CSc1nc(N)nc(-c2cccs2)c1C#N,.,/,.,.,.,.
Nc1nnc(-c2cc3ccccc3oc2=O)s1,.,/,.,.,7.9µM,.
CSC1=C(C#N)C(c2ccc3c(c2)OCO3)C2=C(CCCC2=O)N1 (centres undefined),.,.,.,.,.,.
COC(=O)c1c(C)oc2ccc(N(C(=O)c3ccncc3)S(=O)(=O)c3ccccc3)cc12,.,/,.,.,.,?
CCCCCOc1ccc(NC(=O)Cn2c(-c3cncs3)nc3ccccc32)cc1,.,?,/,/,/,.
O=C(Cn1ccn(-c2ccc(F)c(F)c2)c(=O)c1=O)c1ccc(F)cc1,.,.,/,/,/,.
Cc1cccc(NC(=O)N2CCC(C(=O)c3ccc(F)cc3)CC2)c1,.,?,.,.,.,.
O=C(CN1C(=O)c2ccccc2S1(=O)=O)c1ccc(OC(F)F)cc1,.,?,.,.,.,.
O=C(Nc1ccc(SC(F)F)cc1)c1cc(-c2ccc3c(c2)OCCO3)on1,.,.,/,/,.,.
COc1ccc(CNC(=O)Cc2coc3ccc(C)cc23)cc1,.,.,/,/,/,.
COc1cc2cccc(OC)c(=O)c2c(O)c1OC,.,?,.,?,10µM,.
COC(=O)[C@@]12C[C@@H](CC(=O)NCC3CCCCC3)C(=O)N(Cc3ccc4c(c3)OCO4)C1=CCC(C)(C)C2,/,/,.,/,/,/
C=C1C(=O)OC2C1CCC(C)=C1C(=O)C3OC3(C)C12 (centres undefined),.,16.4µM,.,/,.,?
CCOC(=O)c1cc2c(=O)c3cc(C)ccc3oc2nc1C,.,?,.,?,11µM,.
COc1cccc(NC(=O)Nc2ccc3c(c2)OCO3)c1,.,.,.,?,2.82µM,.
CC1Oc2ccccc2OC1C(=O)Nc1ccccn1 (centres undefined),7.1µM,.,.,.,.,.
CCOC(=O)c1sc2nc(C)nc(NCc3ccc(Cl)cc3)c2c1C,.,18µM,.,.,.,.
Cc1cccc2[nH]c(-c3ccc(NC(=O)c4ccco4)cc3)nc12,.,.,.,?,1.8µM,.
NCCN(Cc1ccc(Cl)c(Cl)c1)c1ccc(Br)cn1,/,.,/,/,.,.
COc1ccc(CNC(=O)c2cc3c(=O)n4ccccc4nc3n(Cc3cccnc3)c2=N)cc1,.,/,95,.,.,.
